From publication PMC4336329 (PLoS ONE, 2015)
Hit rate of the full screen: of about 310,000 compounds, about 14,000 (4.5%) showed an effect of 50% or more. Effects have a minus sign here. For the sample, strong results were picked, then their nearest neighbours and some compounds at random.

What follows are compounds tested against human ether-à-go-go-related gene (hERG) potassium channel (human, UniProt Q12809) (assay: primary screen, population patch clamp on CHO cells stably expressing hERG; higher = less effect of the substance).
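Note: peak tail current of the secondary pulse compared with the same well before compound.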

Chain of human ether-à-go-go-related gene (hERG) potassium channel (Q12809 whole entry, looked up): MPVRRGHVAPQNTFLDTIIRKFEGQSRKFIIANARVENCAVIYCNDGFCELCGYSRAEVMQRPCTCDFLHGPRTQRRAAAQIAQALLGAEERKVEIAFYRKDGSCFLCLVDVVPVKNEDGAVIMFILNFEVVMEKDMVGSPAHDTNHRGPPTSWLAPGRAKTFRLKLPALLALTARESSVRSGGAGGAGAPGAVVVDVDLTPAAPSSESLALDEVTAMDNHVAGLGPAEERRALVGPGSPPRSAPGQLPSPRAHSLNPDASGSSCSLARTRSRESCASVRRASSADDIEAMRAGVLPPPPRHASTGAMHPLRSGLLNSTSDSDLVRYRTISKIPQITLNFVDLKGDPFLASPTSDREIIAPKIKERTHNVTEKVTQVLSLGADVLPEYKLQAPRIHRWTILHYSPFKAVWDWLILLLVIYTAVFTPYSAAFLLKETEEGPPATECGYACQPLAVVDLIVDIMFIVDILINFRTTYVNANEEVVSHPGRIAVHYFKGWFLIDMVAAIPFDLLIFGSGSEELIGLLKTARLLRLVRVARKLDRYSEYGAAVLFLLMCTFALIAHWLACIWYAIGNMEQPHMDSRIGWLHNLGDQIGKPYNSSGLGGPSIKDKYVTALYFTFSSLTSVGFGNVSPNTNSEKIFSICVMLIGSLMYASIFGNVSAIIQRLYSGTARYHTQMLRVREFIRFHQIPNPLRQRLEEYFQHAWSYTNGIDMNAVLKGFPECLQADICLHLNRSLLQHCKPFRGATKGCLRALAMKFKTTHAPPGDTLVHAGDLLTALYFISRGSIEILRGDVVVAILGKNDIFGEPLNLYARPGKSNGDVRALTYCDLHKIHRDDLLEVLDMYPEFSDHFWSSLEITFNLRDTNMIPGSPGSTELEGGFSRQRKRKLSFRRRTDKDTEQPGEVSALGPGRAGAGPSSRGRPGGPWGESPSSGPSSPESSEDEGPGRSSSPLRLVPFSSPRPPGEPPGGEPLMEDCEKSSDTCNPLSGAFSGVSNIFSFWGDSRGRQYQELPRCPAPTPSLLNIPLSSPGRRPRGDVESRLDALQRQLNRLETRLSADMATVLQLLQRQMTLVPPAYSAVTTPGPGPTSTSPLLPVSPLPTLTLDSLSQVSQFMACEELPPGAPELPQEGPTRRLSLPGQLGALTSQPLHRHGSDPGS

Row | SMILES | hERG current change (%, negative = inhibition) at 10uM
1 | CN(CC(=O)O/N=C(\N)c1cccc([N+](=O)[O-])c1)S(=O)(=O)c1ccccc1 | -24.4%
2 | O=C(NCCNc1nccc(C(F)(F)F)n1)c1cccc(C(F)(F)F)c1 | -8.47%
3 | CCCOc1ccc(/C=N/NC(=S)Nc2ccccc2[N+](=O)[O-])c(O)c1 | 24.3%
4 | Cc1ccccc1C(=O)c1cccn1CC(=O)NCc1ccccc1 | 21.7%
5 | CCCCN(CC)S(=O)(=O)c1ccc2c(c1)CCCN2C(C)=O | -43.3%
6 | COc1ccccc1CC(=O)Nc1ccc(O)cc1C(=O)O | 0.828%
7 | Cc1cc(N2CCN(S(=O)(=O)c3ccc(Cl)c(Cl)c3)CC2)c2ccccc2n1 | -45.3%
8 | O=C(Nc1cccc2ccccc12)/C(=C\c1cccc([N+](=O)[O-])c1)NC(=O)c1cccs1 | -70.1%
9 | O=c1c2ccccc2oc2cc(NCCCN3CCOCC3)ccc12 | -29.7%
10 | Cc1cc2nc3n(c2cc1C)CC1CC(C(=O)NCC2CC2)N(C)C31 (stereo not shown) | -1.83%
11 | O=C(CN1CCCCCC1)Nc1ccc(Cl)cc1F | -2.05%
12 | CNS(=O)(=O)c1ccc2c3c(cccc13)C(=O)N2 | 9.73%
13 | O=C1S/C(=C\c2ccc(Cl)cc2)C(=O)N1CCn1cnnn1 | -0.978%
14 | O=c1c2ccccc2nc2c3ccccc3c(NCc3ccccn3)nn12 | -13.5%
15 | CCOc1ccc(NC(=O)CSc2nccn2Cc2ccco2)cc1 | -19.5%
16 | COc1c(C)cc(C(=O)C2CCCN(Cc3cccc4nccnc34)C2)cc1C (stereo not shown) | -64.5%
17 | CC(=O)Nc1cc(C(=O)N2CCc3ccccc3C2)ccc1Sc1ccc(F)cc1 | -55.4%
18 | CCCCNC(=S)Nc1ccc2nc3n(c(=O)c2c1)CCCCC3 | -43.6%
19 | O=[N+]([O-])c1cccn2cc(-c3ccc(Br)cc3)nc12 | -2.94%
20 | CCOC(=O)CNC(=O)c1sc(NC(=O)c2cccc(F)c2)nc1C | -0.522%
21 | CCOCCCNCc1cc(Br)ccc1OCC.Cl | -55.5%

Row | SMILES | hERG current change (%, negative = inhibition) at 10uM
22 | Cc1nc(-c2ccccc2)sc1C1(C)CC(c2ccccc2F)=NO1 (stereo not shown) | 1.13%
23 | CC(C)(CO)NCc1cc(Br)ccc1OCc1ccccc1.Cl | -35.5%
24 | O=[N+]([O-])c1ccc(NCCO)c2ncccc12 | 2.11%
25 | Cc1cccc(N2CC(O)(c3cccs3)[N+]3=C2CCCC3)c1.[Br-] (stereo not shown) | -12.3%
26 | Clc1ccc(-c2nnc3n2CCCS3)cc1 | 6.34%
27 | Cc1cccc(C)c1NC(=O)CSc1nnc(C)c(=O)[nH]1 | 15.1%
28 | Cl.OC(COc1ccc(Cl)cc1Cl)CN1CCc2ccccc2C1 (stereo not shown) | -58.6%
29 | CC(=O)c1cc(C#N)c(SCc2ccc([N+](=O)[O-])cc2)nc1C | 17.7%
30 | CCOC(=O)c1c(C)nsc1NC(=O)c1ccco1 | -4.79%
31 | CCOc1ccc(N(CC(=O)NCCSCc2ccc(C)cc2)S(C)(=O)=O)cc1 | 10.1%
32 | CC(C)c1ccc(OCC(=O)N2CCN(C(=O)c3ccco3)CC2)cc1 | -49.1%
33 | O=C(CN(C1CCCCC1)S(=O)(=O)c1ccc(Cl)cc1)NCCCO | -25.8%
34 | Cc1cc(N2CCN(C)CC2)nc2ccc(NC(=O)c3ccccc3F)cc12 | -58.4%
35 | CCN(CC)P(=O)(Nc1ccc(Br)cc1)c1c(C)nn(CCC#N)c1NC(=O)c1ccc(Cl)cc1 (stereo not shown) | 7.19%
36 | CCOC(=O)CCCCC(=O)c1[nH]c(=O)[nH]c1C[n+]1ccccc1.[Cl-] | 26.4%
37 | O=C(Cc1ccccc1)Nc1cccc(S(=O)(=O)N2CCCCCC2)c1 | -49.1%
38 | Cc1ccc(CCN2CC(C(=O)N3CCN(c4ccc(F)cc4)CC3)CC2=O)cc1 (stereo not shown) | -57.4%
39 | COc1ccc(S(=O)(=O)N(C)CC(=O)NCc2cccnc2)cc1 | -31.8%
40 | CC1(C)Cc2cccc(OCC(=O)Nc3ccccc3N3CCOCC3)c2O1 | -10.8%
41 | Cc1cccc(NC(=O)CN2CCN(C(=O)c3ccc(OCc4cn5ccccc5n4)cc3)CC2)c1C | -46.5%
42 | Cc1ccc2nc(SCC(=O)N3CCC(Cc4ccccc4)CC3)nc(=O)n2c1 | -65%

Row | SMILES | hERG current change (%, negative = inhibition) at 10uM
43 | CCN(c1cccc(C)c1)C(C(=O)Nc1ccc(OC)cc1)c1cc2c(cc1[N+](=O)[O-])OCO2 (stereo not shown) | 21.1%
44 | CCn1cc(C(=O)NCCCN(CC(C)C)CC(C)C)c(=O)c2cc(S(=O)(=O)N3CCOCC3)ccc21 | -11.3%
45 | Cc1cccc(OCCn2c(NC(=O)c3ccco3)nc3ccccc32)c1 | 12.5%
46 | CCCCCNC(=O)C1c2ccccc2Oc2ccccc21 | 2.44%
47 | C#CCOCCOCCOCCNc1nc(N2CCN(C(=O)CCCCCCCCCCNC(=O)[C@H](CO)n3cc(CCCSC)nn3)CC2)nc(N2CCN(C(=O)CCCCCCCCCCNC(=O)[C@H](CO)n3cc(CCCSC)nn3)CC2)n1 | 4.57%
48 | C=CCn1c(COc2ccccc2)nnc1SCC(=O)C(C)(C)C | -13.6%
49 | COc1ccc(N2CCN(C(=O)CCS(=O)(=O)c3cccc4nsnc34)CC2)cc1 | -23.9%
50 | COc1ccc(Nc2nc(N)nc(CN3CCC(Cc4ccccc4)CC3)n2)cc1 | -79%
51 | COCCN(C(=O)CSc1nnc(C)n1-c1ccc(C)cc1)c1c(N)n(Cc2ccccc2)c(=O)[nH]c1=O | -2.83%
52 | CCc1ccccc1N1CCN(S(=O)(=O)c2ccc(F)c(C)c2)CC1 | 4.43%
53 | O=C(COC(=O)CNC(=O)c1ccc([N+](=O)[O-])o1)Nc1ncc(C(F)(F)F)cc1Cl | -58.3%
54 | O=C(Nc1cccc(-n2cnnn2)c1)c1ccc(C(F)(F)F)cc1 | -15.3%
55 | CCOCCCn1c(=N)c(C(N)=S)cc2c(=O)n3cccc(C)c3nc21 | -82.6%
56 | CCCS(=O)(=O)Nc1cccc(-c2cn3c(n2)SCC3)c1 | -14.1%
57 | CC1CCC(C(C)C)C(OC(=O)Cn2c(-c3ccccc3)[n+](C)c3ccccc32)C1.[Cl-] (stereo not shown) | -77.3%
58 | Cc1ccc2cc(/C=C/C(=O)c3ccco3)c(Cl)nc2c1 | 15.2%
59 | CCOc1ccc(S(=O)(=O)NCc2ccccc2)cc1C(N)=O | 18.9%
60 | O=C(Cc1cn2ccsc2n1)Nc1cccc2cnccc12 | 9.76%
61 | CN(Cc1ccccc1)C(=S)NC(=O)c1cccs1 | 8.32%
62 | Cc1nc2cc(C(F)(F)F)ccc2n1C1CCN(C(=O)N2CCOCC2)CC1 | -55.7%
63 | CCOc1ccc2c(c1)N(C(=O)CN1C(=O)CCC1=O)C(C)(C)C=C2C | -22.8%

Row | SMILES | hERG current change (%, negative = inhibition) at 10uM
64 | c1ccc(CN2CCOCCOCCOCC2)cc1 | 15.6%
65 | Cc1ccc(CNC(=O)c2ccccc2NS(=O)(=O)c2ccc(Cl)nc2)cc1 | 12.6%
66 | Cn1c(CCN2CCN(c3ccccn3)CC2)nc2cc(NS(=O)(=O)c3ccc(Cl)cc3)ccc21 | -84.3%
67 | O=C(CCC(=O)N1CCN(S(=O)(=O)c2ccc(Cl)cc2)CC1)NC1CCCc2ccccc21 (stereo not shown) | -52.6%
68 | O=C(C1CC(=O)N(c2ccc(F)cc2)C1)N1CCN(c2ccc(F)cc2)CC1 (stereo not shown) | -73.1%
69 | CCOC(=O)CC(NC(=O)Cc1ccccc1)c1ccccc1Cl (stereo not shown) | 1.83%
70 | O=C(NC1CCCCC1)C(c1ccccc1)N1CCOCC1 (stereo not shown) | 9.63%
71 | COCc1nnc(NC(=O)CCCOc2ccccc2OC)s1 | 9.6%
72 | c1ccc(CCCN2CCN(c3ccccc3)CC2)cc1 | -61.3%
73 | CCC(C)(C(=O)NC1CCCCC1)N(Cc1ccco1)C(=O)c1cnccn1 (stereo not shown) | -11.3%
74 | Cc1ccc(C(=O)O/N=C\c2ccc(N3CCCCC3)c([N+](=O)[O-])c2)cc1 | 12.8%
75 | COc1ccc(C(=O)c2c3ccc(OC)cc3[n+]([O-])n2CCCC(N)=O)cc1 | -34.9%
76 | COCCCN1CCN(c2nnc3n2-c2sc(Br)cc2C(c2ccccc2Cl)=NC3)CC1.CS(=O)(=O)O | -47.7%
77 | Cc1c(C#N)c2ccccc2n1CC(=O)NCCc1c[nH]c2ccccc12 | -2.5%
78 | COc1ccc(S(=O)(=O)N2CCC(N3CCN(c4ccccc4OC)CC3)CC2)cc1 | -66.5%
79 | CC(C)Cn1c(N)c(C(=O)COC(=O)c2ccc(Cl)cc2)c(=O)n(C)c1=O | -37.4%
80 | COCCn1c(SCC(=O)N2CCC(C)CC2)nc2c([nH]c3ccccc32)c1=O | -19.8%
81 | CC1=C(C(=O)OCC2CCCCC2)C(c2ccc(O)cc2)NC(=O)N1 (stereo not shown) | 12.7%
82 | N#C/C(=C\c1ccc(-c2cccc([N+](=O)[O-])c2)o1)C(=O)N1CCOCC1 | -6.75%
